The record followed here is PubChem BioAssay (Tox21).

Inconclusive results are not listed. Entries that show only a call come without a potency. Active and inactive are the calls of the source. Unless noted, calls come from the whole dose curve; as a rule, active = well fitted cell-killing curve with a large enough effect in the repeat runs; inconclusive = weak or mixed curves, or effect the other way; inactive = no such curve, though single readings can be large or run the other way.
Potency is the fitted concentration of half-maximal effect.

Glucocorticoid receptor (Homo sapiens), sequence (P04150 whole entry, looked up): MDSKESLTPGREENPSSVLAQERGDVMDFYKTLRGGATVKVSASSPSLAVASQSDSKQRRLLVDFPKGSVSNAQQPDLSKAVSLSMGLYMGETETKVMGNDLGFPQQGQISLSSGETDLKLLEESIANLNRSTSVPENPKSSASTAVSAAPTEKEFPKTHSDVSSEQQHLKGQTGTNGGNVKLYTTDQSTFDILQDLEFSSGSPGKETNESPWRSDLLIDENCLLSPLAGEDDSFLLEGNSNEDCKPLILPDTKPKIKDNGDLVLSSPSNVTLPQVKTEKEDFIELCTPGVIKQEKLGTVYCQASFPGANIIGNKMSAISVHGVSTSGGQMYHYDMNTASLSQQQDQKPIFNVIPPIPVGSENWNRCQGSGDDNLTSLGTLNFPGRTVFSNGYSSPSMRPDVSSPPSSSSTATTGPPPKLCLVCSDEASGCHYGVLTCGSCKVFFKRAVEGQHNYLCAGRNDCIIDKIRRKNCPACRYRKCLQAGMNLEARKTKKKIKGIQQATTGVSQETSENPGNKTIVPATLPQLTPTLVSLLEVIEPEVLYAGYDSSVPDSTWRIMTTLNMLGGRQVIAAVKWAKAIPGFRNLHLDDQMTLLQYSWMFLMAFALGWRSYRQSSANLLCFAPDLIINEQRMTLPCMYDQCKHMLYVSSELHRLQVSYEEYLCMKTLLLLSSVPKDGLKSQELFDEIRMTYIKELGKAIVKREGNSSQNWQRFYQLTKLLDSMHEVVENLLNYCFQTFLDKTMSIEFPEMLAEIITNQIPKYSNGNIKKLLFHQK

The first experiment addresses Glucocorticoid receptor (Homo sapiens) (UniProt P04150). In words: qHTS assay to identify small molecule antagonists of the glucocorticoid receptor (GR) signaling pathway (AID 720692; active = well fitted inhibition curve with a large enough effect in the signal ratio in the repeat runs, not every such curve was filed as active; the % refers to the signal ratio). The settings on record: GR-bla HeLa, beta-lactamase FRET ratio, dexamethasone-stimulated, 18 h; series mostly up to 58.5 µM. The gist of the method: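 GR-bla HeLa cells carrying a GRE-driven beta-lactamase reporter received compound after 4 h plating, then dexamethasone (5 nM final). After 18 h at 37C, the FRET substrate was loaded for 2 h at room temperature and fluorescence read.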
(Quantitative high-throughput screening tests each substance at several concentrations.)
Take `O=c1c2ccccc2c(=O)c2c1cc(Cl)c1[nH]c3c([nH]c12)c(Cl)cc1c(=O)c2ccccc2c(=O)c13`: the Potency result is “inactive”.
Same read-out and setting: in the case of `CCN(CC)CCN1C(=O)CN=C(c2ccccc2F)c2cc(Cl)ccc21` it was “inactive”; in that of `CNC(=O)O/N=C(\C)C(C)S(C)(=O)=O` (stereo not given), “inactive”; in that of `Nc1nc(N)nc(Cl)n1`, “inactive”.
Regarding `Cc1cccc(Cc2cnc[nH]2)c1C`, the Potency result is “inactive”.
The same measure, in the same setting: in the case of `O=NN(CCO)CCO` it was “inactive”; in that of `CCCCON=O`, “inactive”; in that of `NC(=O)C(Cl)Cl`, “inactive”.
On the same count and under the same terms, then `CCCCc1ccccc1`, with “inactive”.
Same read-out and setting: in the case of `CNC(=O)CSP(=O)(OC)OC` it was “inactive”; in that of `Cc1ccc2cc3c(ccc4ccccc43)c3c2c1CC3`, “inactive”.
Consider `CSC(C)(C)/C=N/O`, for which the Potency result is “inactive”.
Regarding `CC(Cl)CCl` (stereo not given), the Potency entry was “inactive”.
On the same count and under the same terms, then `CCOP(=O)(OCC)Oc1nc(Cl)c(Cl)cc1Cl`, with 27.4 µM (active); and `CNC(C)(C)Cc1ccccc1`, with “inactive”.
Still for that read-out and setting: in the case of `C[N+]1(C)[C@@H]2CC[C@H]1CC(OC(=O)C(CO)c1ccccc1)C2` (stereo not given in full) it was “inactive”; in that of `Cc1cnc2c(C(=O)O)c(Cl)ccc2c1`, “inactive”.

System in the next experiment: not listed separately
In words: qHTS assay to identify small molecule antagonists of the glucocorticoid receptor (GR) signaling pathway - cell viability counter screen (AID 720693). Note: nearly all actives have a fitted effect of over 55% in size. Conditions: GR-bla HeLa viability, CellTiter-Glo luminescence, 18 h, with 5 nM dexamethasone present; series mostly up to 58.5 µM.
In the case of `O=c1c2ccccc2c(=O)c2c1cc(Cl)c1[nH]c3c([nH]c12)c(Cl)cc1c(=O)c2ccccc2c(=O)c13`, the Potency result is “inactive”.
Same read-out and setting: in the case of `CCN(CC)CCN1C(=O)CN=C(c2ccccc2F)c2cc(Cl)ccc21` it was “inactive”; in that of `CCCCCCC[CH2][Sn]([Cl])([Cl])[CH2]CCCCCCC`, 54.9 µM (active); in that of `O=C(NC(=O)c1c(F)cccc1F)Nc1ccc(Oc2ccc(C(F)(F)F)cc2Cl)cc1F`, “inactive”.
Take `CN(C)C(=S)SSC(=S)N(C)C`: the Potency entry was “inactive”.
With `Nc1nc(N)nc(Cl)n1`, the Potency result is “inactive”.
Consider `O=[N+]([O-])c1ccc(Cl)c(Cl)c1Cl`, for which the Potency entry is “inactive”.
The same measure, in the same setting: in the case of `Cc1cccc(Cc2cnc[nH]2)c1C` it was “inactive”; in that of `C=CC(=O)[O][Sn]([CH2]CCC)([CH2]CCC)[CH2]CCC`, 1.55 µM (active).
As to `CSSC`, the Potency result is “inactive”.
Still for that read-out and setting: then `CNC(=O)Oc1cc(C)cc(C(C)C)c1`, with “inactive”.
On the same count and under the same terms, then `CCc1cccc(C)c1N(C(=O)CCl)[C@@H](C)COC`, with “inactive”; and `NC(=O)C(Cl)Cl`, with “inactive”.
The same measure, in the same setting: then `CN1C(=O)[C@@H](NC(=O)c2cc3ccccc3[nH]2)N=C(c2ccccc2)c2ccccc21`, with “inactive”; and `O=C(N[C@@H]1N=C(c2ccccc2F)c2cccc3c2N(CC3)C1=O)c1cc2ccccc2[nH]1`, with “inactive”.
Turning to `CCCCc1ccccc1`, the Potency entry was “inactive”.
For the compound `Clc1ccc(C(Cl)(Cl)Cl)cc1Cl`, the Potency entry is “inactive”.
Same read-out and setting: in the case of `CCn1cc[n+](C)c1` (tested in a mixture with another compound) it was “inactive”; in that of `CNC(=O)CSP(=O)(OC)OC`, “inactive”; in that of `[Cl][Hg][c]1ccccc1`, 0.309 µM (active).
On to `ClCBr`, for which the Potency result is “inactive”.
The same measure, in the same setting: then `Cc1ccc2cc3c(ccc4ccccc43)c3c2c1CC3`, with “inactive”; and `CSC(C)(C)/C=N/O`, with “inactive”; and `CCNS(=O)(=O)C(F)(F)C(F)(F)C(F)(F)C(F)(F)C(F)(F)C(F)(F)C(F)(F)C(F)(F)F`, with “inactive”.
The same measure, in the same setting: then `CC(Cl)CCl` (stereo not given), with “inactive”; and `CNC(C)(C)Cc1ccccc1`, with “inactive”.
Consider `C=CC(=C)C`, for which the Potency entry was “inactive”.
On the same count and under the same terms, then `Cc1cnc2c(C(=O)O)c(Cl)ccc2c1`, with “inactive”.
